Bioassay records (PubChem BioAssay)
Compounds with a hit are over-represented: about 0.9% of the library has one in this group of screens.
TR-FRET SRC-2 ct = TR-FRET signal artefacts, primary screen, artefact control for PPARgamma SRC-2 agonist project, biochemical. 0.4% of 200,000 active. TR-FRET ratio at 8 µM. AID 1049, 2008. TR-FRET artefact counter-screen; hits give high values
PPARg SRC-1 ag = PPARgamma agonists recruiting SRC-1 coactivator, primary screen, biochemical | Peroxisome proliferator-activated receptor gamma (Homo sapiens), P37231 | AID 631, 2007 | PPARgamma-SRC-1 coactivator recruitment biochemical assay | 0.41% of 200,000 active | activation, % at 8 µM; in the data active = activation above about 19%
Target sequence (P37231 whole entry, looked up): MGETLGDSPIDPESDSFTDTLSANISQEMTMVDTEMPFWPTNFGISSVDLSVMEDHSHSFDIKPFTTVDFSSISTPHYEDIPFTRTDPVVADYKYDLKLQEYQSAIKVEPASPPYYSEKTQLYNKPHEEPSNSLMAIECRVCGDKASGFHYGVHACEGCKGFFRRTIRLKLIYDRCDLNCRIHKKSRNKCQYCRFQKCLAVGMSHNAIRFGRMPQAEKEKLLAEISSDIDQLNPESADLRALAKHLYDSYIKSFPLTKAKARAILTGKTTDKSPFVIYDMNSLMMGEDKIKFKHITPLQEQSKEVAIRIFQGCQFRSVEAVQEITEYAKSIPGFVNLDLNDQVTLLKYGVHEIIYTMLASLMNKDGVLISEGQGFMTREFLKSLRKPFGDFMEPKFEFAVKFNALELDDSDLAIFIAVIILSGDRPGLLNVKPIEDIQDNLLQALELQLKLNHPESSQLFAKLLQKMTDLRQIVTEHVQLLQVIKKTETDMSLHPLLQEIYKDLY
SRC1 TRFRET art = TR-FRET detection interference compounds, primary screen, artefact control for PPARgamma SRC-1 recruitment agonists, biochemical, TR-FRET emission ratio. TR-FRET detection artefact counter-screen; hits give high values. TR-FRET ratio at 8 µM. 0.34% of 99,000 active. AID 1051, 2008; in the data active = TR-FRET ratio above about 2300
SRC3 TRFRET art = TR-FRET detection interference compounds, artefact control for PPARgamma SRC-3 recruitment agonists, biochemical, TR-FRET ratio | TR-FRET artefact counter-screen, PPARgamma/SRC-3 format; hits give high values | TR-FRET ratio at 8 µM | 0.39% of 99,000 active | AID 1048, 2008
PPARg SRC-2 ag = agonists of PPARg-SRC-2 recruitment, primary screen, biochemical, HTS; Peroxisome proliferator-activated receptor gamma (Homo sapiens), P37231; PPARgamma LBD-SRC-2 recruitment; activation, % at 8 µM; 0.34% of 200,000 active; in the data active = activation above about 22%
PPARg SRC3 recr = PPARgamma agonists recruiting SRC-3 coactivator, primary screen, biochemical; AID 731, 2007; 0.26% of 200,000 active; biochemical PPARgamma/SRC-3 coactivator recruitment assay; activation, % at 8 µM; Peroxisome proliferator-activated receptor gamma (Homo sapiens), P37231; in the data active = activation above about 23%
Each line names hits and unclear results; the compound was inactive in the other large screens. Cut-off read from the data, not from the text of the source, unless noted: active = TR-FRET ratio above about 2000; inactive = the rest.

COc1ccc(Nc2cnn(-c3nc4ccccc4s3)c(=O)c2Cl)cc1	none
c1ccc(CCn2c3ccccc3c3nnc(SCc4ccc5nonc5c4)nc32)cc1	none (no result: SRC1 TRFRET art, SRC3 TRFRET art)
CCOc1ccc(-c2csc(NNC3=NCCCCC3)n2)cc1	PPARg SRC-1 ag 23, SRC1 TRFRET art 2430
NC(=S)NN=C1c2cc(S(=O)(=O)N3CCOCC3)ccc2-c2ccc(S(=O)(=O)N3CCOCC3)cc21	SRC1 TRFRET art 2316
COc1ccc(-n2c(=S)[nH]c3c(sc(=S)n3-c3ccccc3)c2=O)c(OC)c1	none
O=C(CSc1ncnc2ccccc12)Nc1cc(S(=O)(=O)N2CCCCC2)ccc1Cl	TR-FRET SRC-2 ct 2930, SRC3 TRFRET art 2968
c1ccc(-c2oc3ncnc(NCCCN4CCOCC4)c3c2-c2ccccc2)cc1	PPARg SRC-1 ag 24 (no result: SRC1 TRFRET art, SRC3 TRFRET art)
Cc1cc2ccccc2n1CCNC(=O)c1ccc(S(=O)(=O)N2CCOCC2)cc1	SRC1 TRFRET art 2656, SRC3 TRFRET art 2905
S=C(c1cn(CCOc2cccc3ccccc23)c2ccccc12)N1CCCC1	TR-FRET SRC-2 ct 3070, SRC1 TRFRET art 3691, SRC3 TRFRET art 3153
O=c1c2ccccc2nc(-c2ccccc2)n1CCCN1CCOCC1	PPARg SRC-1 ag 19 (no result: SRC1 TRFRET art, SRC3 TRFRET art)
CCOC(=O)COc1ccc(/C=C2\NC(=S)N(CC)C2=O)cc1	TR-FRET SRC-2 ct 3635, PPARg SRC-2 ag 94.0
COCC(=O)NCc1ccc2c(c1)cc(C)n2C	none
CCOC(=O)CCNC(=O)Nc1ccc2nc(C)n(Cc3cccc(Cl)c3)c(=O)c2c1	TR-FRET SRC-2 ct 1989 (no result: SRC1 TRFRET art, SRC3 TRFRET art)
COc1ccc(-c2c3c([nH]c(=S)c2C#N)CCC3)cc1	TR-FRET SRC-2 ct 4167, PPARg SRC-1 ag 63.7, PPARg SRC-2 ag 85.8, PPARg SRC3 recr 107.7 (no result: SRC1 TRFRET art, SRC3 TRFRET art)
CC(C)(C)NS(=O)(=O)c1cnc(Cl)c(Cl)c1	none (no result: SRC1 TRFRET art, SRC3 TRFRET art)
Clc1ccccc1-c1nnc2sc(-c3ccc(Br)o3)nn12	none (no result: SRC1 TRFRET art, SRC3 TRFRET art)
O=C(Nc1ccc(N2CCCCC2)cc1)c1ccccc1	PPARg SRC-1 ag 19 (no result: SRC1 TRFRET art, SRC3 TRFRET art)
Cc1cc(N2C(=O)C3CCC(c4ccccc4)CC3C2=O)no1 (configuration not stated)	none
COc1ccc(OC)c(NC(=O)CSc2nnc(-c3cccnc3)s2)c1	none
CCOC(=O)c1sc(NC(=O)CSc2nnnn2-c2ccc(C)c(C)c2)nc1C	TR-FRET SRC-2 ct 4861, PPARg SRC-2 ag 155.9 (no result: SRC1 TRFRET art, SRC3 TRFRET art)
COc1ccc(C(=O)NCC(=O)OCC(=O)c2ccc3c(c2)NC(=O)CO3)cc1	none
CCOc1ccc(CCNC(=O)CSc2nn(-c3ccc(C)c(Cl)c3)c(=S)s2)cc1OCC	PPARg SRC-1 ag 30, SRC1 TRFRET art 2577
CCOC(=O)c1sc(=NC(=O)c2cc(OC)c(OC)c(OC)c2)n(C)c1C	PPARg SRC3 recr 337.5 (no result: SRC1 TRFRET art, SRC3 TRFRET art)
O=C(Nc1ccc(Cl)cc1)Nc1ccc(S(=O)(=O)Nc2ncccn2)cc1	none
Cn1cnc2cc(NC(=O)c3cccs3)ccc21	none
O=C(COc1ccccc1)Nc1nc(-c2ccc(S(=O)(=O)N3CCOCC3)cc2)cs1	TR-FRET SRC-2 ct 2563 (no result: SRC1 TRFRET art, SRC3 TRFRET art)
COc1ccccc1OCC(=O)Nc1nc(-c2ccc(S(=O)(=O)N3CCOCC3)cc2)cs1	TR-FRET SRC-2 ct 2294 (no result: SRC1 TRFRET art, SRC3 TRFRET art)
CCOC(=O)N1CCN(Cc2cn[nH]c2-c2cc3ccccc3o2)CC1	none
O=C(Cc1ccccc1)Nc1ccc2oc(=O)ccc2c1	none
Cc1sc(NC(=O)CSC2=NCCS2)nc1-c1ccccc1	none (no result: SRC1 TRFRET art, SRC3 TRFRET art)
COc1cc(NC(=O)COC(=O)Cc2ccc(-c3ccccc3)cc2)cc(OC)c1	none
Cc1oc2ccc(OC(=O)COc3c(F)c(F)c(F)c(F)c3F)cc2c1C(=O)OC(C)C	TR-FRET SRC-2 ct 2175
O=C(C1=C[C@@H](c2ccc(Br)cc2)C[C@@H](OCCCCO)O1)N1CCN(Cc2ccc3c(c2)OCO3)CC1	PPARg SRC3 recr 31
O=C(NNC(=O)C1CCCN(c2ncccn2)C1)c1ccncc1 (configuration not stated)	none
Cc1ccc(C(=O)Nc2ccc(N3CCCC3)cc2)cc1	PPARg SRC-1 ag 22
COCCCNc1nc(SCc2ccccc2)nc2sc3c(c12)CCC3	none (no result: SRC1 TRFRET art, SRC3 TRFRET art)
CCOC(=O)c1c(NC(=O)C2=C(C)NC(=S)NC2c2ccc(C)cc2)sc(C)c1C (configuration not stated)	SRC1 TRFRET art 2914
Cc1nc(SCC(=O)OCc2ccccc2)c(C#N)c(-c2ccccc2)c1C(=O)Nc1ccccc1	TR-FRET SRC-2 ct 2287 (no result: SRC1 TRFRET art, SRC3 TRFRET art)
Cc1ccc(-c2[nH]c3ccccc3c2SCCNC(=O)c2ccc(S(=O)(=O)N3CCOCC3)cc2)cc1	TR-FRET SRC-2 ct 2560, SRC1 TRFRET art 3343, SRC3 TRFRET art 2709
FC(F)Oc1ccc(NC(=S)NCc2ccccc2)cc1	none
CCCCNC(=O)CSc1nc2ccccc2n1S(=O)(=O)c1ccc(Br)cc1	TR-FRET SRC-2 ct 1974
COc1ccccc1NC(C)C(=O)Nc1ccc(C(C)=O)cc1 (configuration not stated)	none
Cc1ccc(S(=O)(=O)N2CCCCC2)cc1NC(=O)CSc1nccn1C	SRC1 TRFRET art 2368
Cc1ccc2nc(-c3ccc(SCC(=O)O)nc3)[nH]c2c1	none (no result: SRC1 TRFRET art, SRC3 TRFRET art)
CSCCC(NS(=O)(=O)/C=C/c1ccccc1)C(=O)O (configuration not stated)	none
COc1ccccc1OCCN(C#N)c1nc(N(C)C)nc(N(C)C)n1	none
CC(=O)c1c(C)[n+]([O-])c2ccc3c(non3O)c12	TR-FRET SRC-2 ct 1981
CCN(C(=O)CSc1nnc(-c2c[nH]c3ccccc23)o1)C1CCS(=O)(=O)C1 (configuration not stated)	none
CCOC(=O)c1nnn(CC(=O)N2N=C(c3ccc(Cl)cc3)CC2c2ccccc2)c1C(=O)OCC (configuration not stated)	none (no result: SRC1 TRFRET art, SRC3 TRFRET art)
O=C(CNC1CCCCCC1)Nc1ccccc1N1CCOCC1	none
Cc1c(Cl)cccc1NC(=S)N1CCN(Cc2ccc3c(c2)OCO3)CC1	none
CC(C)(C)NC(=O)CSc1nc(N)c(-c2ccccc2)c(=O)[nH]1	none
Cn1cnnc1SCc1ccc(C(=O)N=Nc2c(O)n(C)c3ccccc23)cc1	PPARg SRC-2 ag 23
Cc1ccnc(SCC(=O)Nc2sc3c(c2C#N)CCC(C(C)(C)C)C3)n1 (configuration not stated)	none (no result: SRC1 TRFRET art, SRC3 TRFRET art)
O=C(c1cc2sccc2n1Cc1ccccc1)N1CCc2ccccc21	TR-FRET SRC-2 ct 2447 (no result: SRC1 TRFRET art, SRC3 TRFRET art)
COc1ccc(OC)c(-c2c3cc(O)c(=O)cc-3oc3cc(O)c(O)cc23)c1	PPARg SRC-2 ag 23
COc1ccc(CCN(Cc2nc3ccccc3c(=O)[nH]2)C(=O)C2CC2)cc1	none
CNc1cnn(-c2ccc(C)cc2)c(=O)c1Cl	none (no result: SRC1 TRFRET art, SRC3 TRFRET art)
CCOC(=O)C1=C(O)/C(=C/c2cccc(OC)c2O)N=C1C	SRC3 TRFRET art 2061
Cc1ccc(Cl)cc1NC(=S)NCCCSC1CCCCC1	none
